# Experimental data: PubChem BioAssay (NCATS)
# Records with an inconclusive call do not appear. Where a call stands in place of a potency, no number is given. The source made the active and inactive calls. Unless noted, calls follow the shape of the dose curve; as a rule, active = well fitted curve in the direction sought with a large enough effect; inconclusive = small, poorly fitted or top-dose-only effect, or another doubt; inactive = no such curve, though single readings can be large; an effect the other way counts as inactive or inconclusive.
# Columns and labels:
# [1] = target: Calcium and integrin-binding protein 1 (Homo sapiens) (UniProt Q99828); assay: Primary qHTS for Identification of Calcium Integrin Binding Protein 1 (CIB1) Competitor (AID 1508620);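 also: GST tagged CIB1 binding a fluorescein labelled alphaIIb integrin peptide tracer; top concentration of the series differs between compounds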
# Chain of Calcium and integrin-binding protein 1 (Homo sapiens) (Q99828 whole entry, looked up): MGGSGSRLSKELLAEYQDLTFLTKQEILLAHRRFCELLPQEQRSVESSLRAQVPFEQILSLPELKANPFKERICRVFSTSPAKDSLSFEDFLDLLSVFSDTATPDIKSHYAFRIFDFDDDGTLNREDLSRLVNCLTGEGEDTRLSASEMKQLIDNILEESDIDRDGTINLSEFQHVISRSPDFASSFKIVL
# Procedure, shortened: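 Fluorescence polarization competition: CIB1-GST (1 uM final) preincubated with compound 15 min at room temperature, then FITC-labeled alphaIIb peptide (100 nM final) added for another 15 min. Polarization read at Ex 480/Em 540.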
# [2] = Primary redox qHTS assay for identification of artifact compounds. (AID 1845223)
# Procedure, shortened: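 Amplex Red (25 uM) and HRP (250 mU/mL) in HBSS, with compounds for 15 min, then 250 uM DTT for 30 min, room temperature, dark. Fluorescence 525/598 nm read; normalized to DMSO and 10 uM DA3003; Hill fit.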
# KB-3-1 = assay: Cytotoxic Profiling of Annotated Libraries Using Quantitative High-Throughput Screening (AID 1296008); conditions: Five cell lines viability, CellTiter-Glo ATP luminescence, 48-72 h; max response: stronger effect = lower value; also: nearly all actives have a fitted effect of over 60% in size; also: potency is read from the fitted curve at half-maximal effect
# Procedure, shortened: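 Compounds were pin-transferred onto cells and incubated 48 or 72 hr at 37 degree Celsius, 95% humidity. CellTiter-Glo was added, plates sat 10 min at room temperature, then ATP-coupled luminescence was imaged as the viability read-out.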
# CAOV3 = assay: Primary qHTS to identify gynecologic anti-cancer compounds using libraries of approved drugs and bioactive compounds (AID 1345084); conditions: Gynecologic cancer cell panel viability, ATPlite luminescence, 48 h; series mostly up to 57.5 µM; also: nearly all actives have a fitted effect of over 55% in size; also: potency is read from the fitted curve at half-maximal effect
# Procedure, shortened: (§1)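 48 h compound exposure at 37 C, 5% CO2; five-point qHTS. ATPlite luminescence readout of cell ATP.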
# HeLa = assay: as above; conditions: Gynecologic cancer cell panel viability, ATPlite luminescence, 48 h; series mostly up to 57.5 µM
# Procedure, shortened: as §1
# JEG-3 = assay: as above; conditions: Gynecologic cancer cell panel viability, ATPlite luminescence, 48 h; series mostly up to 57.5 µM
# Procedure, shortened: as §1
# [3] = P-glycoprotein substrates identified in KB-8-5-11 adenocarcinoma cell line, qHTS therapeutic library screen (AID 1346987); also: nearly all actives have a fitted effect of over 65% in size; also: potency is read from the fitted curve at half-maximal effect
# Procedure, shortened: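 Steps: plate 500 KB-8-5-11 cells/well in DMEM + 10% FCS (colchicine removed); pin compounds in dose-response; incubate 72 h, 37 degree C, 5% CO2; add CellTiter-Glo, 5 min; read luminescence.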
# [4] = system: Zika virus NS2B-NS3 protease (unlinked complex); assay: Primary screen GU Rhodamine qHTS for Zika virus inhibitors: Unlinked NS2B-NS3 protease assay (AID 1347159); also: nearly all actives have a fitted effect of over 60% in size; also: potency is read from the fitted curve at half-maximal effect
# Procedure, shortened: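 Noncovalent NS2B hydrophilic domain/NS3 protease complex (25 nM final) in 10 mM Tris-HCl pH 8.0, 0.01% Tween 20, preincubated 15 min with compounds (up to 114 microM), then 1.5 microM Rhodamine110 substrate. Fluorescence change over 15 min fitted to 4-parameter Hill.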
# [5] = P-glycoprotein substrates identified in KB-3-1 adenocarcinoma cell line, qHTS therapeutic library screen (AID 1346986); also: nearly all actives have a fitted effect of over 60% in size
# Procedure, shortened: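 Resistance attributable to P-gp was assessed by comparing AC50 in KB-8-5-11 with parental KB-3-1 and by tariquidar reversal. Cells were exposed 72 h and viability read by CellTiter-Glo.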
# HACAT = assay: qHTS assay to identify novel small-molecules to repurpose for Merkel cell carcinoma treatment (AID 1296009); conditions: MCC and control cell lines, CellTiter-Glo viability, 72 h; at 44.8 µM (top of the series) unless noted; also: nearly all actives have a fitted effect of over 60% in size
# Procedure, shortened: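 qHTS format: cells treated with library compounds in DMSO across 8 (NPC) or 11 (MIPE) concentrations. Readout after 72 hr at 37 degree celsius was CellTiter-Glo luminescence.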
# SKOV3 = assay: Primary qHTS to identify gynecologic anti-cancer compounds using libraries of approved drugs and bioactive compounds (AID 1345084); conditions: Gynecologic cancer cell panel viability, ATPlite luminescence, 48 h; series mostly up to 57.5 µM; also: nearly all actives have a fitted effect of over 55% in size; also: potency is read from the fitted curve at half-maximal effect
# Procedure, shortened: as §1
# [6] = target: Cytochrome P450 2D6 (Homo sapiens) (UniProt P10635); assay: Cytochrome P450 family 2 subfamily D member 6 (CYP2D6) small molecule antagonists: luciferase biochemical (cell-free) qHTS assay (AID 1645840; active = well fitted curve in the direction sought with a large enough effect in the repeat runs; an effect the other way counts as inactive or inconclusive; also: nearly all actives have a fitted effect of over 55% in size)
# Chain of Cytochrome P450 2D6 (Homo sapiens) (P10635 whole entry, looked up): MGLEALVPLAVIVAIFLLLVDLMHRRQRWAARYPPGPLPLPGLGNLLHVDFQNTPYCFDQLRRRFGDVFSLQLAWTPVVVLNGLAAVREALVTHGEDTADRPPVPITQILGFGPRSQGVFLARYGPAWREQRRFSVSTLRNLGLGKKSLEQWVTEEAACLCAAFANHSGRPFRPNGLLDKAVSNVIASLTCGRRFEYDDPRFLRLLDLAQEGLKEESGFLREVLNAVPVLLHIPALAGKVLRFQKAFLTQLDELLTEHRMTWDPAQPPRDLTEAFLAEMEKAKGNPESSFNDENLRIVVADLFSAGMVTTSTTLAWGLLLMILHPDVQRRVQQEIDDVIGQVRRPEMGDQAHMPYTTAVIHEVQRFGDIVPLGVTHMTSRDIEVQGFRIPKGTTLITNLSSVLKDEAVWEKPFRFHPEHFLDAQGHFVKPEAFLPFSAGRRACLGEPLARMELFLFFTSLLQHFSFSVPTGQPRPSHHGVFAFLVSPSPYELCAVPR
# Procedure, shortened: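 P450-Glo luminescent screen: recombinant CYP2D6 enzyme–proluciferin substrate mix preincubated with compound 10 min at room temperature, then NADPH regeneration added for 1 h at room temperature. Detection reagent added for 20 min; luciferin light read as relative luminescence units.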
# [7] = target: Cytochrome P450 2C9 (Homo sapiens) (UniProt P11712); assay: Cytochrome P450 family 2 subfamily C member 9 (CYP2C9) small molecule antagonists: luciferase biochemical (cell-free) qHTS assay (AID 1645842; active = well fitted curve in the direction sought with a large enough effect in the repeat runs; an effect the other way counts as inactive or inconclusive; also: nearly all actives have a fitted effect of over 55% in size)
# Chain of Cytochrome P450 2C9 (Homo sapiens) (P11712 whole entry, looked up): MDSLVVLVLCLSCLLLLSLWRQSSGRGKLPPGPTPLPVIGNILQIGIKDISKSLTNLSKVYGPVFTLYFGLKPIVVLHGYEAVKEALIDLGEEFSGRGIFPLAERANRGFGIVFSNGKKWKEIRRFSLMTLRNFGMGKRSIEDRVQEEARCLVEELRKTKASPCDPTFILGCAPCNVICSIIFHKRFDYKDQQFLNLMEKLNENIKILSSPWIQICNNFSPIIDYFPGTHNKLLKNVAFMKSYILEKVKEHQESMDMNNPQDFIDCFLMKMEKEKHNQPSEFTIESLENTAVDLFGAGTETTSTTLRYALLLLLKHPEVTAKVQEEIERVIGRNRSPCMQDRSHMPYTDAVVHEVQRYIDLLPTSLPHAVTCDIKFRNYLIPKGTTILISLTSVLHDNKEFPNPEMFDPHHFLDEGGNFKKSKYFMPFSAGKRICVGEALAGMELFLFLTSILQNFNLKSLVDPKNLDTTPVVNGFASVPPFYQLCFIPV
# Procedure, shortened: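 Luminescence, after 20 min with luciferin detection reagent, reflected CYP2C9 turnover during a 1 h NADPH-driven reaction at 37C. Enzyme-substrate mix contained 0.4% bovine serum albumin and was preincubated with compound 10 min at room temperature.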
# [8] = target: Catechol O-methyltransferase (Homo sapiens) (UniProt P21964); assay: Confirmatory Screen for Target Class Profiling of Small Molecule Inhibitors of Methyltransferases (AID 1745852); conditions: MTase-Glo luminescence, SAH detection, recombinant enzyme; measured here: COMT max response; stronger effect = lower value
# Chain of Catechol O-methyltransferase (Homo sapiens) (P21964 whole entry, looked up): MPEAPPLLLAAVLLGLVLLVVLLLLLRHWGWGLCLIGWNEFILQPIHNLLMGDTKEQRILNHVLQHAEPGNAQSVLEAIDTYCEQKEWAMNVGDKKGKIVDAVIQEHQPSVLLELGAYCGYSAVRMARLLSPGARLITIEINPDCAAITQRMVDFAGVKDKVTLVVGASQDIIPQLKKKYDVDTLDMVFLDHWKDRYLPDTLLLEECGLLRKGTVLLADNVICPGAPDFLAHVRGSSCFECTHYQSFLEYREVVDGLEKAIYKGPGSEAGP
# [9] = target: Guanidinoacetate N-methyltransferase (Homo sapiens) (UniProt Q14353); assay: as above; conditions: activity change, negative = inhibition: at 57.3 µM (top of the series) unless noted
# [10] = target: Nicotinamide N-methyltransferase (Homo sapiens) (UniProt P40261); assay: as above; conditions: MTase-Glo luminescence, SAH detection, recombinant enzyme; measured here: NNMT max response; stronger effect = lower value
# Chain of Nicotinamide N-methyltransferase (Homo sapiens) (P40261 whole entry, looked up): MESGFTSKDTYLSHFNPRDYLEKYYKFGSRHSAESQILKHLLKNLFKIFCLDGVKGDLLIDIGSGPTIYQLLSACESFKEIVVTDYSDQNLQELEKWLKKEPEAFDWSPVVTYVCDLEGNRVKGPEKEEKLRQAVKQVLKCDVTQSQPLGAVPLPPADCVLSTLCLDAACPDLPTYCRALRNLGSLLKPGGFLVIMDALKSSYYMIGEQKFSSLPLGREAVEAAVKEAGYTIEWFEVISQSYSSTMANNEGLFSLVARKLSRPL
structure (smiles),measurement,setting,value
C[C@H](CCC(=O)O)C[C@H](C)C[C@H](C)C(=O)/C=C(\O)[C@H](C)C[C@H](C)C/C=C/[C@@H](C)[C@@H](O)[C@@H](C)[C@@H](O)C[C@@H]1CC[C@@](C)([C@H]2CC[C@@](C)([C@@H](C)O)O2)O1,Potency,[1],inactive
same,Potency,[2],inactive
same,Potency,KB-3-1,8930 nM (active)
same,Potency,CAOV3,inactive
same,Potency,HeLa,inactive
same,Potency,JEG-3,inactive
CC1=CC(=O)[C@@H](O)[C@]2(C)C3[C@@H](O)[C@@H]4OC(=O)[C@@H]([C@H]4C)[C@]3(C)C(=O)C[C@@H]12 (stereo partly specified),Potency,[3],3210 nM (active)
same,Potency,[4],inactive
same,Potency,[1],inactive
same,Potency,KB-3-1,4530 nM (active)
same,Potency,CAOV3,inactive
same,Potency,HeLa,inactive
same,Potency,JEG-3,inactive
C[C@@H]1[C@H](O)[C@@H](C)/C=C/C=C/CC/C=C/C=C/C=C/C=C/[C@H](O[C@H]2O[C@@H](C)[C@H](O)[C@@H](N)[C@H]2O)C[C@@H]2O[C@](O)(C[C@@H](O)[C@H](O)CC[C@@H](O)C[C@@H](O)C[C@@H](O)CC(=O)O[C@H]1C)C[C@H](O)[C@H]2C(=O)O,Potency,[5],inactive
same,Potency,[3],inactive
same,Potency,[4],8910 nM (active)
same,Potency,[1],inactive
same,outcome,KB-3-1,inactive
same,outcome,HACAT,inactive [at 17.4 µM]
same,Potency,CAOV3,inactive
same,Potency,HeLa,inactive
same,Potency,JEG-3,inactive
COc1cc(O)c2c(c1)/C=C/C[C@@H](O)[C@@H](O)C(=O)CCC[C@H](C)OC2=O,Potency,[3],inactive
same,Potency,[4],inactive
same,Potency,[1],inactive
same,Potency,[2],inactive
same,max response,KB-3-1,5.8% (inactive)
same,Potency,CAOV3,inactive
same,Potency,JEG-3,inactive
same,Potency,SKOV3,inactive
CC(=O)OC[C@]12C[C@H](OC(=O)CC(C)C)C(C)=C[C@H]1O[C@@H]1[C@H](O)C[C@@]2(C)[C@]12CO2,Potency,[3],709 nM (active)
same,Potency,[4],inactive
same,Potency,[1],inactive
same,Potency,[2],inactive
same,Potency,KB-3-1,709 nM (active)
same,Potency,CAOV3,4470 nM (active)
CC(=O)OC[C@]12C[C@H](OC(=O)CC(C)C)C(C)=C[C@H]1O[C@@H]1[C@H](O)[C@@H](OC(C)=O)[C@@]2(C)[C@@]12CO2,Potency,[3],25.2 nM (active)
same,Potency,[4],inactive
same,Potency,[1],inactive
same,Potency,[2],inactive
same,Potency,KB-3-1,35.5 nM (active)
same,Potency,CAOV3,89.1 nM (active)
same,Potency,HeLa,158 nM (active)
same,Potency,JEG-3,1000 nM (active)
COc1cc(N2CCN(C)CC2)ccc1N,Potency,[3],inactive
same,Potency,[4],inactive
same,Potency,[1],inactive
same,Potency,[6],inactive
same,Potency,[7],inactive
same,activity,[8],-7.03%
same,"activity change, negative = inhibition",[9],-4.23%
same,activity,[10],-3.44%
same,max response,KB-3-1,-1.04% (inactive)
same,Potency,CAOV3,inactive
same,Potency,JEG-3,inactive
same,Potency,SKOV3,inactive
